Hits are enriched below; roughly 15% of the tested compounds scored in any of these assays.
Gal4-VP16 FLuc – VP16 counterscreen qHTS for inhibitors of ROR gamma transcriptional activity. Drosophila S2 Gal4-VP16 UAS-luciferase, luminescence, 20 h. Potency, µM (doses to about 53.6 µM), inactives show at the highest dose activity, negative = inhibition, usual class: inhibitors. 310,000 compounds, 3.5% hits;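 also: Gal4-VP16 expression switched on by copper sulfate through the metallothionein promoter; nearly all actives have a fitted effect of over 50% in size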
RORg inh – qHTS for inhibitors of ROR gamma transcriptional activity; Drosophila S2 Gal4-RORgamma UAS-luciferase reporter, 20 h; Potency, µM (doses to about 53.6 µM), inactives show at the top dose activity change, negative = inhibition, actives largely listed as inhibitors; 310,000 compounds, 5.4% hits; AID 2551, 2010; also: nearly all actives have a fitted effect of over 60% in size
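In this cell-based reporter format, copper sulfate (700 uM final) drives Gal4–ROR gamma fusion expression from a metallothionein promoter in Drosophila Schneider cells; compounds preincubated 1 hr, reporter read after 20 hr at ambient temperature.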
DT40 TDP1 CPT – qHTS for Inhibitors of human tyrosyl-DNA phosphodiesterase 1 (TDP1): qHTS in cells in presence of CPT | AID 686979, 2013 | chicken DT40 Tdp1-/-;hTDP1 cells + 20 nM CPT, ATP luminescence, 48 h | 420,000 compounds, 12% hits | Potency, µM (highest dose often 46.2 µM), for the others: at the top dose activity change, negative = growth inhibition, usual class: inhibitors; also: nearly all actives have a fitted effect of over 55% in size
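Cell growth measured by CellTiter-Glo luminescence after a minimum 48 h, 37 C compound exposure with 20 nM CPT in Tdp1-knockout DT40 cells stably expressing hTDP1, seeded 400/well; qHTS titration format.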
12-LOX inh – Primary qHTS assay for inhibitors of human arachidonate 12S-lipoxygenase (ALOX12): Round 2. Polyunsaturated fatty acid lipoxygenase ALOX12 (Homo sapiens), P18054. purified 12hLO, xylenol orange hydroperoxide absorbance. Potency, µM (series often up to 108 µM), without a hit: at the top dose activity change, negative = inhibition, actives largely listed as inhibitors. 580,000 compounds, 1.1% hits. AID 1671190, 2021
Target sequence (P18054 whole entry, looked up): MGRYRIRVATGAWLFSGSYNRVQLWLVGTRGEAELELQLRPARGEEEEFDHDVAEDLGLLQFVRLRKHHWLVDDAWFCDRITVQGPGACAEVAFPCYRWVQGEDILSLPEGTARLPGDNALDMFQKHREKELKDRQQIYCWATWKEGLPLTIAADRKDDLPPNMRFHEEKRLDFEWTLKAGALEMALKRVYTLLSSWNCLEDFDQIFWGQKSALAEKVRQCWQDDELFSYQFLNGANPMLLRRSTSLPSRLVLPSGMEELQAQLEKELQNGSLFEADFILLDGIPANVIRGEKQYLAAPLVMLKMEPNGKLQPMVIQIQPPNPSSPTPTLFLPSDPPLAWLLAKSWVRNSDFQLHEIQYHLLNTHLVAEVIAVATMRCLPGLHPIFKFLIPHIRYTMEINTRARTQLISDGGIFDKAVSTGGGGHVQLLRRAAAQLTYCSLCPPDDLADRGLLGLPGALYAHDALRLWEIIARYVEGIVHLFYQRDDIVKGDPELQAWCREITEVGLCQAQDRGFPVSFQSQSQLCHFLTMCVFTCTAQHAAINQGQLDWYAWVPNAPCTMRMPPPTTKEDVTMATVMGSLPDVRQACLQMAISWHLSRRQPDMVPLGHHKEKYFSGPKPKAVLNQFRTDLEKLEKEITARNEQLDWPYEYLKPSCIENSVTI
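Hydroperoxide product was detected by ferrous iron/xylenol orange as the 573 to 405 nm absorbance ratio. Arachidonic acid at 40 uM (final) was turned over for 30 min at room temperature by 150 nM human 12hLO, pH 7.0 Hepes buffer, after 15 min compound preincubation.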
ELG1 repair inh – qHTS screen for small molecules that inhibit ELG1-dependent DNA repair in human embryonic kidney (HEK293T) cells expressing luciferase-tagged ELG1. Potency, µM (highest dose often 46.1 µM), for inactives: at the top dose activity change, negative = inhibition, hits mostly inhibitors. 330,000 compounds, 2.3% hits. HEK293T ELG1-luciferase reporter, luminescence, 16 h; DNA damage induced by 5-fluorouridine. AID 504467, 2011; also: nearly all actives have a fitted effect of over 55% in size
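Quantitative HTS, concentration-response format. 2,000 cells/well co-treated with 5-fluorouridine and compound, 16 hr in 5% CO2 at 37 °C; ONE-Glo luminescence read after 30 min.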
TDP1 cell noCPT – qHTS for Inhibitors of human tyrosyl-DNA phosphodiesterase 1 (TDP1): qHTS in cells in absence of CPT; DT40 Tdp1-/- hTDP1 cells, no CPT, ATP luminescence, 48 h; Potency, µM (top dose mostly 46.2 µM), for the others: at the highest dose activity change, negative = growth inhibition, actives largely listed as inhibitors; 420,000 compounds, 15% hits; also: nearly all actives have a fitted effect of over 55% in size
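Growth kinetics read by CellTiter-Glo luminescence after ≥48 hr at 37 °C. Cells: DT40 Tdp1-/- stably carrying human TDP1, 400 per well, compound exposure in the absence of CPT (DMSO vehicle).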
* marks the source's active call; other numbers are inactive results; ! = not confirmed by another sample; [ ] = remark or other dose. Calls follow the shape of the dose curve; as a rule, active = well fitted curve in the direction sought with a large enough effect; inconclusive = small, poorly fitted or top-dose-only effect, or another doubt; inactive = no such curve, though single readings can be large; an effect the other way counts as inactive or inconclusive. % is scaled to controls: 0 for no effect and ±100 for the full control effect; potency is read from the fitted curve at half-maximal effect.

Cc1nn(C)cc1C(=O)/C=C/c1ccc([N+](=O)[O-])cc1 was read as Gal4-VP16 FLuc inconclusive, RORg inh -25%, DT40 TDP1 CPT inconclusive, 12-LOX inh 4%, ELG1 repair inh 16% and TDP1 cell noCPT 18µM*.
N#CC1=C(N)N(c2ccccc2)C(c2cccc([N+](=O)[O-])c2)C1(C#N)C#N (configuration not stated) was read as Gal4-VP16 FLuc -20%, RORg inh 36%, DT40 TDP1 CPT inconclusive, 12-LOX inh 0%, ELG1 repair inh -21% and TDP1 cell noCPT 16µM*.
Screening CC(C)C(NC(N)=O)C(=O)O (configuration not stated) returned 12-LOX inh -2%.
COc1cc(OC)cc(C(=O)N[C@H](C(=O)NC23CC4CC(CC(C4)C2)C3)C(C)C)c1 was read as Gal4-VP16 FLuc -1%, RORg inh -12%, DT40 TDP1 CPT 29µM*, 12-LOX inh 0%, ELG1 repair inh -6% and TDP1 cell noCPT inconclusive.
For CC(C)(C)n1nnnc1C(c1ccc(Cl)cc1)N1CCCc2ccccc21 (configuration not stated) the results were Gal4-VP16 FLuc -12%, RORg inh 4%, DT40 TDP1 CPT inconclusive, 12-LOX inh -1%, ELG1 repair inh 19% and TDP1 cell noCPT 15µM*.
For COc1ccc(/C=N/NC(=O)C(=O)/C=C2\NC3(CCCC3)Cc3ccccc32)cc1 the results were Gal4-VP16 FLuc -5%, RORg inh 25%, DT40 TDP1 CPT inconclusive, 12-LOX inh -3%, ELG1 repair inh 23µM* and TDP1 cell noCPT inconclusive.
O=C(Nc1ccc2c(c1)OCO2)N1CCN(S(=O)(=O)c2ccc(Cl)cc2)CC1 was read as RORg inh 30%[0.365 µM], DT40 TDP1 CPT inconclusive, 12-LOX inh 0%, ELG1 repair inh -1% and TDP1 cell noCPT -10%.
For CC(CCc1ccccn1)C(=O)c1ccccc1 (configuration not stated) the results were DT40 TDP1 CPT 8%, 12-LOX inh -5% and TDP1 cell noCPT 4%.
For Cc1cc(-c2nnc(SCC(=O)Nc3nc(-c4ccc(Cl)cc4)cs3)o2)no1 the results were Gal4-VP16 FLuc inconclusive, RORg inh 14µM*, DT40 TDP1 CPT inconclusive, 12-LOX inh inconclusive, ELG1 repair inh 2% and TDP1 cell noCPT 0%.
COc1ccccc1C(=O)NC(=S)Nc1cccnc1Cl was read as Gal4-VP16 FLuc inconclusive, RORg inh 10µM*, DT40 TDP1 CPT 0%, 12-LOX inh -2%, ELG1 repair inh inconclusive and TDP1 cell noCPT -29%.
For COc1ccccc1CNS(=O)(=O)c1ccc(-c2cnc(C3CC3)o2)cc1 the results were Gal4-VP16 FLuc inconclusive, RORg inh inconclusive, DT40 TDP1 CPT 0.92µM*!, 12-LOX inh 36%, ELG1 repair inh inconclusive and TDP1 cell noCPT 0.58µM*.
For Cc1ccccc1Cc1c(C)nc2c(C(=O)N3CCC(Cc4nncn4CC4CC4)CC3)cnn2c1C the results were 12-LOX inh 10%.
For O=C(Nc1ccc(N2CCCCC2)cc1)c1ccccn1 the results were Gal4-VP16 FLuc 2µM*, RORg inh 1.3µM*, DT40 TDP1 CPT 16µM*, ELG1 repair inh inconclusive and TDP1 cell noCPT 10µM*.
For COc1nc2c(cc1CNC(=O)CC1CC1)C(=O)N(C1CCCC1)C2 the results were 12-LOX inh 43%.
`CC(=O)Nc1ccc(Sc2ncccc2C(=O)Nc2ccc(F)cc2)cn1` gave Gal4-VP16 FLuc -24%, RORg inh 44%, DT40 TDP1 CPT 9.2µM*, 12-LOX inh -10%[57.4 µM], ELG1 repair inh 5% and TDP1 cell noCPT 7.3µM*.
Screening CC(C)(C)C(=O)NCCCC(=O)NC1CCCC1 returned 12-LOX inh -8%.
`CCOc1c(Br)cc(C(=O)OCc2ccc(C#N)cc2)cc1OC` gave 12-LOX inh -23%.
Screening COc1ccc(-n2c(SCC(=O)NCC3CCCO3)nc3ccccc3c2=O)cc1Cl (configuration not stated) returned DT40 TDP1 CPT 8.2µM*, 12-LOX inh 10% and TDP1 cell noCPT 21µM*.
Screening O=C(Cn1ncc2ccccc2c1=O)NC1CCCc2c1[nH]c1ccccc21 (configuration not stated) returned 12-LOX inh 28µM*.
CCOC(=O)C1CCN(C(c2ccccc2)c2c(O)cc(C)n(Cc3ccccc3)c2=O)CC1 (configuration not stated) was read as 12-LOX inh -5%.
O=C(Nc1cccc(OCC(=O)N2CCOCC2)c1)c1cccc(Cl)c1 was read as Gal4-VP16 FLuc -11%, RORg inh 19%, DT40 TDP1 CPT 6%, 12-LOX inh 4%, ELG1 repair inh -7% and TDP1 cell noCPT 5%.
Screening O=C(Nc1cccc(C(F)(F)F)c1)c1csc(-c2ccncc2)n1 returned Gal4-VP16 FLuc 5%, RORg inh 21%, DT40 TDP1 CPT -10%, 12-LOX inh -12%, ELG1 repair inh inconclusive and TDP1 cell noCPT inconclusive.
CCc1c(C)c2ccc(O)c(CN3CCN(c4ccc(F)cc4)CC3)c2oc1=O was read as DT40 TDP1 CPT 21µM*, 12-LOX inh -11% and TDP1 cell noCPT inconclusive.
O=C(Nc1nc(-c2ccccn2)cs1)C1CC(=O)N(c2ccc3c(c2)OCCO3)C1 (configuration not stated) was read as Gal4-VP16 FLuc inconclusive, RORg inh 10µM*, DT40 TDP1 CPT 26µM*, 12-LOX inh 7%, ELG1 repair inh inconclusive and TDP1 cell noCPT 16µM*.
Cc1cc(NC(=O)N2CCN(C(=O)c3nsc4ccccc34)CC2)ccc1Br was read as 12-LOX inh 8%.
For CCc1nc(-c2c3n(c(=O)n(Cc4ccccc4OC)c2=O)CCCCC3)no1 the results were 12-LOX inh 31%.
